Measured values reported in the supplement of paper PMC3545927.
The other results are listed elsewhere or left out. The hit rate among all sequences tested is not known here.

Target: furin, P09958
Experiment: furin cleavage Z-score vs untreated control; higher = more cleavage, active = 3.5 or more, inactive = 1 or less, 8 variable residues between constant flanks
Method in brief: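 Peptides 8 residues long, fused to a cDNA oligonucleotide, were fixed to magnetic beads by the N-terminus and exposed to purified furin. The 0.01 ml reactions contained 50 mM HEPES pH 7.5 with CaCl2 and NaCl at 1:10 enzyme:substrate and ran 7.5, 15 or 30 min. For the cleavage Z-score, log counts of sequenced released DNA were compared with furin-free reactions, lowess-adjusted and scaled by median absolute deviation.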

Chain of furin, P09958 (P09958 whole entry): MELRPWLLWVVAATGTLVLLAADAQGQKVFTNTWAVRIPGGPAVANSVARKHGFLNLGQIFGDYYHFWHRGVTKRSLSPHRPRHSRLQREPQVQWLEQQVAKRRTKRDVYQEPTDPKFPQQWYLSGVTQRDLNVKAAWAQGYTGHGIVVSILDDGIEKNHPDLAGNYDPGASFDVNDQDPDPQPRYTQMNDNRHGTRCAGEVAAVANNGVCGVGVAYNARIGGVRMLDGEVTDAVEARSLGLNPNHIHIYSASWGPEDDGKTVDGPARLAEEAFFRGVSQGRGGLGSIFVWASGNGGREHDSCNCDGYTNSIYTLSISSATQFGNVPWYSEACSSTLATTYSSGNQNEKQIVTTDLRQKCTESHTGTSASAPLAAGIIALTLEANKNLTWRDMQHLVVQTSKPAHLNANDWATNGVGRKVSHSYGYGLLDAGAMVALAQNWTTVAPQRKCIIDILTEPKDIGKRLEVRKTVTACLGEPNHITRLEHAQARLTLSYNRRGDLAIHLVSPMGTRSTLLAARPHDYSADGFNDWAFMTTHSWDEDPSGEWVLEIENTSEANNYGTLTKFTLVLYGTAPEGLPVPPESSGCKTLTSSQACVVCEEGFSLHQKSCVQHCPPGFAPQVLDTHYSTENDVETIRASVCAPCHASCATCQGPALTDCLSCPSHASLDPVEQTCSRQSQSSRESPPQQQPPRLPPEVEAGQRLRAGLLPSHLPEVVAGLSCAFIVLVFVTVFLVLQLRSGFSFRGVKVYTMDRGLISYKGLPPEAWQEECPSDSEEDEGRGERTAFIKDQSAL

Sequence | furin cleavage Z-score (7.5 min) | furin cleavage Z-score (15 min) | furin cleavage Z-score (30 min)
CAEIEVPCHRAGNASASA [HC2444] | 1.1 | 1.09 | 0.798 (inactive)
CAVFDITKLLAGNASASA [HC603] | 0.928 (inactive) | -0.333 (inactive) | 0.0832 (inactive)
CAKAARAKKIAGNASASA [FS-600] | -0.438 (inactive) | -0.00567 (inactive) | -0.411 (inactive)
CAAATAFVGAAGNASASA [HC1073] | -1.28 (inactive) | -0.663 (inactive) | -0.282 (inactive)
CASPLTTSQTAGNASASA [HC1060] | 0.0213 (inactive) | -0.739 (inactive) | 0.362 (inactive)
CAEKARKGKSAGNASASA [FS-413] | -1.2 (inactive) | -1.61 (inactive) | -0.85 (inactive)
CARLYREKKSAGNASASA [FS-1651] | 0.828 (inactive) | 2.77 | 3.88 (active)
CARLHQWISSAGNASASA [HC1140] | 0.126 (inactive) | -1.75 (inactive) | -1.83 (inactive)
CALKARRKKSAGNASASA [FS-176] | 7.34 (active) | 8.84 (active) | 7.56 (active)
CAEPPCHRPSAGNASASA [HC2339] | 0.111 (inactive) | -0.455 (inactive) | -0.0572 (inactive)
CAMLYRHKKSAGNASASA [FS-829] | 0.949 (inactive) | 1.65 | 1.42
CAEPKRIKKSAGNASASA [FS-157] | 3.63 (active) | 4.2 (active) | 3.26
CASFARIKKWAGNASASA [FS-717] | -0.31 (inactive) | -0.161 (inactive) | 1.88
CALSNRTMKSAGNASASA [FS-615] | 1.04 | -0.454 (inactive) | 0.561 (inactive)
CAEPGREKKSAGNASASA [FS-414] | -0.759 (inactive) | 0.432 (inactive) | -0.848 (inactive)
CAIKCRTKKSAGNASASA [FS-803] | 1.77 | 4.04 (active) | 3.26
CALYDVVTKLAGNASASA [HC1458] | 0.188 (inactive) | 0.0294 (inactive) | -0.805 (inactive)
CAWCTTPCSGAGNASASA [HC1948] | 1.23 | 0.244 (inactive) | 1.72
CAEVECHRPSAGNASASA [HC2352] | 1.1 | 0.203 (inactive) | 0.236 (inactive)
CAFREVPCHRAGNASASA [HC2427] | 0.22 (inactive) | 0.297 (inactive) | 0.623 (inactive)
CAPERLASCRAGNASASA [HC387] | -0.263 (inactive) | 0.599 (inactive) | 1.53
CAVSCCSMSYAGNASASA [HC2017] | 0.592 (inactive) | -0.576 (inactive) | 1.57
CAAISRRQRRAGNASASA [FS-743] | 6.03 (active) | 8.53 (active) | 7.79 (active)
CASSNQLQRRAGNASASA [NG1] | 0.397 (inactive) | 2.01 | -0.568 (inactive)
CAKRSRDARRAGNASASA [FS-45] | 1.61 | -0.052 (inactive) | 2.16
CAGSHRRQRRAGNASASA [FS-434] | 9.09 (active) | 10.6 (active) | 8.98 (active)

Sequence | furin cleavage Z-score (7.5 min) | furin cleavage Z-score (15 min) | furin cleavage Z-score (30 min)
CAARMILMTHAGNASASA [HC1581] | -0.255 (inactive) | -1.76 (inactive) | -1.15 (inactive)
CAAYMNTPGLAGNASASA [HC931] | -0.513 (inactive) | -1.08 (inactive) | 0.157 (inactive)
CAMEPCSQHLAGNASASA [HC1719] | 2.46 | 0.794 (inactive) | 2.77
CAGDDDDKAGAGNASASA [EK1] | -2.21 (inactive) | -1.96 (inactive) | 0.274 (inactive)
CARGQRSVKAAGNASASA [FS-3250] | 0.885 (inactive) | -0.415 (inactive) | 1.5
CARGSRFSKSAGNASASA [FS-83] | -0.0204 (inactive) | -0.301 (inactive) | 0.871 (inactive)
CARGIRPVGRAGNASASA [FS-2932] | -0.929 (inactive) | -0.4 (inactive) | 0.111 (inactive)
CARGKRSCHAAGNASASA [FS-2333] | 5.25 (active) | 5.05 (active) | 5.61 (active)
CARGKRSAGPAGNASASA [FS-1951] | 11.6 (active) | 13.8 (active) | 9.13 (active)
CARGKRFSQSAGNASASA [FS-2934] | 0.749 (inactive) | 2.29 | 2
CARGKRLDGPAGNASASA [FS-3188] | 0.0707 (inactive) | 0.484 (inactive) | -0.699 (inactive)
CARGKRSPKSAGNASASA [FS-2672] | 11.3 (active) | 11 (active) | 9.78 (active)
CAETPCSAHLAGNASASA [HC2472] | -0.0785 (inactive) | -0.846 (inactive) | -1.94 (inactive)
CAVCSCLWMMAGNASASA [HC526] | -0.293 (inactive) | -0.986 (inactive) | -0.164 (inactive)
CARKKKLVSTAGNASASA [FS-2560] | -1.01 (inactive) | -1.81 (inactive) | -1.46 (inactive)
CARHRRYKALAGNASASA [FS-2556] | -0.784 (inactive) | -0.33 (inactive) | 3.08
CARHRRALDTAGNASASA [FS-2943] | 5.7 (active) | 5.62 (active) | 5.06 (active)
CARHRRVNGTAGNASASA [FS-2492] | 0.115 (inactive) | -0.477 (inactive) | -0.55 (inactive)
CARHRRRGSPAGNASASA [FS-2146] | 0.761 (inactive) | 1.81 | 1.39
CARHRRGQETAGNASASA [FS-2145] | 0.466 (inactive) | 0.563 (inactive) | 2.26
CARKKKTEGTAGNASASA [FS-2423] | -1.18 (inactive) | 0.416 (inactive) | 0.176 (inactive)
CARHRRLLSIAGNASASA [FS-3256] | -0.899 (inactive) | -0.261 (inactive) | -0.784 (inactive)
CARHRRSLRLAGNASASA [FS-1717] | 6.94 (active) | 6.95 (active) | 9.37 (active)
CARKKRNGLTAGNASASA [FS-2155] | 5.12 (active) | 6.11 (active) | 6.82 (active)
CARHRRMLTPAGNASASA [FS-2946] | 5.72 (active) | 9.34 (active) | 8.35 (active)
